Rows were chosen to be rich in hits. Some 28% of all compounds tested hit in one or more screens of this group.
CYP2C9 inh: blockers of cytochrome P450 2C9 activity – biochemical, luminescence, ADME assay, primary screen; P11712; CYP2C9 Supersomes, luciferin-H conversion; inhibition, % at 5 µM; actives 20% (n = 96,000); AID 777, 2007;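 active = blocking of liver enzyme CYP2C9 beyond about 50% at 5 µM, limit read from the data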
CYP2C19 activ: human CYP2C19 activators, primary screen, biochemical, luminescence | Cytochrome P450 2C19 (Homo sapiens), P33261 | recombinant CYP2C19, luciferin-H EGE luminescence; stronger effect = higher value; 0 = fully inhibited enzyme, 1 = untreated enzyme | activation factor at 5 µM | 96,000 tested, under 10 active;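 active = activation factor of at least 2 at 5 µM in the primary screen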;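 also: 0 = wells with 2.5 mM tranylcypromine and 1 = vehicle-only wells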
PLK1 kinase inh: human PLK1 kinase inhibitors, primary screen, biochemical, TR-FRET | recombinant PLK1 kinase, TR-FRET peptide phosphorylation | inhibition, % at 10 µM | actives 0.53% (n = 97,000) | AID 619, 2007 | Serine/threonine-protein kinase PLK1 (Homo sapiens), P53350;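 active = inhibition of 50% or more in the single-concentration screen; inactive = inhibition below 50%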;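 also: 0% = DMSO max control and 100% = H-89 dihydrochloride min control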
Target sequence (P53350 whole entry, looked up): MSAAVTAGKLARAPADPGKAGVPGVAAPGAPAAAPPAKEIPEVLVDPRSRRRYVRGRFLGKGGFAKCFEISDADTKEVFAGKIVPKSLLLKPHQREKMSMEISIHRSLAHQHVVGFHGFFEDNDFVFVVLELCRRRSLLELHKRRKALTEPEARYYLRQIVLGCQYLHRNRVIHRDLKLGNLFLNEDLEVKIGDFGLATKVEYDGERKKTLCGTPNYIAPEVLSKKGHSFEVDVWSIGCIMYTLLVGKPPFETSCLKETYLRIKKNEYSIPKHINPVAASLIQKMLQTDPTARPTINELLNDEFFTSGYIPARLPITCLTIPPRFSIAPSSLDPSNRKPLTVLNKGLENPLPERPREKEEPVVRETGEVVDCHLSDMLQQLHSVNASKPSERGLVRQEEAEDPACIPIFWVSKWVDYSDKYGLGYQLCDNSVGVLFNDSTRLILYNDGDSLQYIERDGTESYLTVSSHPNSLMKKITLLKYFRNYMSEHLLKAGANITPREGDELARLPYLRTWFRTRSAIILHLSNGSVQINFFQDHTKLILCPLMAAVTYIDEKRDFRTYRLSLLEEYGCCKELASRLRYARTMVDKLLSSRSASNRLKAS
CYP2C9 activ: human CYP2C9 activators, primary screen, biochemical, luminescence. Cytochrome P450 2C9 (Homo sapiens), P11712. recombinant CYP2C9, luciferin-H conversion; stronger effect = higher value; factor 1 = untreated enzyme, 0 = blocked. activation factor at 5 µM. actives 1.4% (n = 96,000);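 active = activation factor of 2 or more for CYP2C9 at a 5 µM dose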;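 also: 0 = sulfaphenazole-blocked wells and 1 = vehicle-only wells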
PLK1 PBD inh: Plk1 polo box domain binding inhibitors, primary screen, biochemical, fluorescence polarization. Serine/threonine-protein kinase PLK1 (Homo sapiens), P53350. Plk1 PBD phosphopeptide binding. AID 693, 2007. inhibition, %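 (tested at about 20 µM)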. actives 0.13% (n = 97,000); in the data active = inhibition above about 34%, passing the limit was not always enough
CYP2C19 inh: blockers of cytochrome P450 2C19 activity – biochemical, luminescence, ADME assay, primary screen; CYP2C19 Supersomes, luciferin-H EGE luminescence, 30 min; inhibition, % at 5 µM; actives 21% (n = 96,000);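 active = CYP2C19 inhibition above a set limit at 5 µM in the primary screen, cut at about 50% in these data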;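 also: plate controls were negative control wells for no effect and 2.5 mM tranylcypromine positive control for full effect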
An asterisk follows results filed as active.

`O=S(=O)(NCC(c1cccnc1)N1CCN(c2ccccc2)CC1)c1cccs1` (stereo not given) gave CYP2C9 inh 71.3*, CYP2C19 activ 0.1, PLK1 kinase inh -27.8, CYP2C9 activ 0.3, PLK1 PBD inh -12.6 and CYP2C19 inh 92.0*.
`Cc1ccc2nc(-c3ccc(O)cc3)c(Nc3ccc4c(c3)OCCO4)n2c1` gave CYP2C9 inh 47.4, CYP2C19 activ 0.6, PLK1 kinase inh -10.4, CYP2C9 activ 0.5, PLK1 PBD inh 4.8 and CYP2C19 inh 41.8.
`Cc1nnc(NC(=O)CSC2CCCCC2)s1` gave CYP2C9 inh 18.2, CYP2C19 activ 0.7, CYP2C9 activ 0.8 and CYP2C19 inh 27.1.
`O=C(NCc1cccs1)C1CC(=O)N(C2CCCC2)C1` (stereo not given) gave CYP2C9 inh -2.5, CYP2C19 activ 0.8, PLK1 kinase inh -5.6, CYP2C9 activ 1, PLK1 PBD inh -18.9 and CYP2C19 inh 16.2.
`C=CCc1ccccc1OCC(=O)OCCNC(=O)c1cccnc1` gave CYP2C9 inh 17.5, CYP2C19 activ 0.9, PLK1 kinase inh -0.1, CYP2C9 activ 0.8, PLK1 PBD inh -35.3 and CYP2C19 inh 9.7.
COCCn1c(SCc2nc3ccccc3c(=O)[nH]2)nnc1-c1ccncc1 was read as CYP2C9 inh 37.8, CYP2C19 activ 0.5, PLK1 kinase inh -5.0, CYP2C9 activ 0.6, PLK1 PBD inh -24.0 and CYP2C19 inh 52.4*.
Screening Nc1nnc(SCc2ccccc2F)n1-c1ccccc1 returned CYP2C9 inh -7.1, CYP2C19 activ 0.2, PLK1 kinase inh -0.5, CYP2C9 activ 1.1, PLK1 PBD inh -3.1 and CYP2C19 inh 75.2*.
For COc1ccc(C(C(=O)NC2CCCCC2)N(Cc2cccs2)C(=O)Cc2c[nH]c3ccccc23)cc1OC (stereo not given) the results were CYP2C9 inh 85.3*, CYP2C19 activ 1, PLK1 kinase inh -10.3, CYP2C9 activ 0.1, PLK1 PBD inh 11.9 and CYP2C19 inh -4.8.
O=C1C2C3C=CC([C@@H]2C(=O)N1C1CC1)[C@H]1C(=O)N(C2CC2)C(=O)C31 (stereo not given in full) was read as CYP2C9 inh -0.6, CYP2C19 activ 0.9, PLK1 kinase inh -3.7, CYP2C9 activ 1, PLK1 PBD inh -28.2 and CYP2C19 inh 7.8.
For CS(=O)(=O)N1CCc2cc(S(=O)(=O)Nc3ccc4c(c3)OCCO4)ccc21 the results were CYP2C9 inh 46.8, CYP2C19 activ 0, PLK1 kinase inh 1.8, CYP2C9 activ 0.5, PLK1 PBD inh 3.7 and CYP2C19 inh 98.6*.
For CC(C)[C@H](N)c1nnc(SCC(=O)c2ccc(Cl)cc2)o1 the results were CYP2C9 inh 68.6*, CYP2C19 activ 0, PLK1 kinase inh -0.3, CYP2C9 activ 0.3, PLK1 PBD inh 6.2 and CYP2C19 inh 99.0*.
`CC(=O)N/C(=C/c1ccc2c(c1)OCO2)C(=O)NCCCO` gave CYP2C9 inh -22.6, CYP2C19 activ 1.1, PLK1 kinase inh -12.1, CYP2C9 activ 1.2, PLK1 PBD inh -26.8 and CYP2C19 inh -13.7.
Screening Cc1ccc2oc(=O)c3cnn(CC(=O)Nc4ccccc4N4CCN(C)CC4)c3c2c1 returned CYP2C9 inh 48.8, CYP2C19 activ 0.9, CYP2C9 activ 0.5 and CYP2C19 inh 9.3.
Screening Cc1csc2nc(CSc3nc4ccccc4o3)cn12 returned CYP2C9 inh -15.3, CYP2C19 activ 0.8, PLK1 kinase inh -2.8, CYP2C9 activ 1.2, PLK1 PBD inh 11.3 and CYP2C19 inh 23.2.
Cc1ccc(-c2nnnn2CS(=O)(=O)c2ccccc2)cc1 was read as CYP2C9 inh -73.8, CYP2C19 activ 0.3, PLK1 kinase inh -4.5, CYP2C9 activ 1.7, PLK1 PBD inh -6.2 and CYP2C19 inh 67.9*.
COc1ccc(S(=O)(=O)N(Cc2cc3ccc(OC)cc3[nH]c2=O)CC2COCCO2)cc1 (stereo not given) was read as CYP2C9 inh 74.8*, CYP2C19 activ 0.7, PLK1 kinase inh -16.4, CYP2C9 activ 0.3, PLK1 PBD inh 15.3 and CYP2C19 inh 30.1.
O=C1CC(N2CCN(C/C=C/c3ccccc3)CC2)C(=O)N1CCc1ccccc1 (stereo not given) was read as CYP2C9 inh -1.2, CYP2C19 activ 1, PLK1 kinase inh -4.2, CYP2C9 activ 1, PLK1 PBD inh 19.4 and CYP2C19 inh 0.9.
`Cc1nonc1NC(=O)CSc1ccc(-c2ccccc2)nn1` gave CYP2C9 inh 63.6*, CYP2C19 activ 0.5, PLK1 kinase inh -7.8, CYP2C9 activ 0.4, PLK1 PBD inh -21.3 and CYP2C19 inh 49.5.
Screening O=C(c1ccsc1)N1CCN(C(=O)c2cccs2)CC1 returned CYP2C9 inh 67.2*, CYP2C19 activ 0.1, PLK1 kinase inh -6.0, CYP2C9 activ 0.3, PLK1 PBD inh -1.1 and CYP2C19 inh 94.7*.
CCC(CO)NC(=O)c1cccc(S(=O)(=O)N2c3ccccc3CC2C)c1 (stereo not given) was read as CYP2C9 inh 13.9, CYP2C19 activ 0.3, PLK1 kinase inh -15.8, CYP2C9 activ 0.9, PLK1 PBD inh -26.5 and CYP2C19 inh 73.4*.
`CCCCn1c(=O)c(-[n+]2ccccc2)c([O-])c2ccccc21` gave CYP2C9 inh -8.2, CYP2C19 activ 1.1, PLK1 kinase inh -3.1, CYP2C9 activ 1.1, PLK1 PBD inh -3.7 and CYP2C19 inh -14.5.
Screening Cn1c(/C(C#N)=C(\O)CN2CCN(Cc3ccccc3)CC2)nc2ccccc21 returned CYP2C9 inh 16.7, CYP2C19 activ 0.8, PLK1 kinase inh -8.1, CYP2C9 activ 0.8, PLK1 PBD inh 3.1 and CYP2C19 inh 24.2.
`O=C(Cn1c(=O)sc2ccccc21)Nc1ccc(S(=O)(=O)N2CCCCC2)cc1` gave PLK1 kinase inh -5.5 and PLK1 PBD inh 8.1.
For CCCCNC(=O)c1cc2c(=O)n3cccc(C)c3nc2n(CCN2CCOCC2)c1=N the results were CYP2C9 inh 8.6, CYP2C19 activ 1.1, CYP2C9 activ 0.9 and CYP2C19 inh -5.5.
For O=C(CC1CC2CCC1C2)OCC(=O)c1c[nH]c2ccccc12 (stereo not given) the results were CYP2C9 inh -18.5, CYP2C19 activ 0.3, PLK1 kinase inh -8.4, CYP2C9 activ 1.2, PLK1 PBD inh -1.0 and CYP2C19 inh 70.2*.
O=S(=O)(NC1CCCCCCC1)c1cccs1 was read as CYP2C9 inh 49.3, CYP2C19 activ 0.5, PLK1 kinase inh -16.4, CYP2C9 activ 0.5, PLK1 PBD inh 2.7 and CYP2C19 inh 53.7*.
CC(C)(CNC(=O)c1cc2ccccc2o1)N1CCOCC1 was read as CYP2C9 inh 14.2, CYP2C19 activ 0.9, PLK1 kinase inh -9.1, CYP2C9 activ 0.9, PLK1 PBD inh -6.5 and CYP2C19 inh 9.5.
`S=C(NCc1cccs1)Nc1cccc(Cl)c1` gave CYP2C9 inh 6.4, CYP2C19 activ 0.4, PLK1 kinase inh -5.0, CYP2C9 activ 0.9, PLK1 PBD inh -1.6 and CYP2C19 inh 61.6*.

Screens: PubChem BioAssay, several laboratories
